From PubChem BioAssay come the findings set out here.

Experiment [1] is described as follows: rapamycin-like changes in RPL19A-GFP expression – cell-based, S. cerevisiae, multiplex flow cytometry, primary screen (AID 1862; in the data active = percent of DMSO control GFP below about 86%;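 note: lower values mimic rapamycin by blocking the RPL19A rise seen in DMSO cells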). To be noted: S. cerevisiae RPL19A-GFP strain, flow cytometry fluorescence, 3 h; at 10 µM; stronger effect = lower value.
Experiment [2] is described as follows: TOR pathway GLN3 branch reporter MEP2-GFP changes – S. cerevisiae, multiplex flow cytometry, primary screen (AID 1867;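 active = GFP response, as percent of the DMSO control, above the screen-wide mean plus 3 SD, about 139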;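 note: median GFP channel fluorescence of barcode-gated MEP2-GFP cells measured by flow cytometry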). To be noted: S. cerevisiae MEP2-GFP strain, 3 h, at 10 µM, stronger effect = higher value, 100% means same as DMSO wells.
Experiment [3] can be described thus: TOR pathway RTG branch CIT2 reporter changes – S. cerevisiae, GFP fusion, multiplex flow cytometry, primary screen (AID 1870;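 active = percent response above a set limit, the screen-wide mean plus 3 SD, cut at about 130% in these data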;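 note: barcoded CIT2-GFP strain pooled with four other GFP strains with rapamycin as positive control; median GFP fluorescence per well over plate mean of DMSO wells so 100% = DMSO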). The note with it: S. cerevisiae CIT2-GFP expression, 3 h, at 10 µM, stronger effect = higher value. A general note: Flow cytometry measures light scatter and fluorescence of single cells or particles in a stream.
Experiment [4] is described as follows: TOR pathway LAP4-GFP level changes – S. cerevisiae, multiplex flow cytometry, primary screen (AID 1873;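 active = GFP signal, as percent of the solvent control, above the screen mean plus 3 SD, about 149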). To be noted: S. cerevisiae LAP4-GFP expression, 3 h, at 10 µM, stronger effect = higher value.
A short description of experiment [5]: yeast AGP1-GFP level changes, GLN3 branch – cell-based, multiplex flow cytometry, S. cerevisiae, primary screen (AID 1887;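 active = GFP signal above the screen-wide mean plus 3 SD, that is over about 124.5% of the solvent control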;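 note: AGP1-GFP fusion strain of S. cerevisiae within a five-strain barcoded multiplex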). To be noted: 3 h, at 10 µM, stronger effect = higher value.
Experiment [6] can be described thus: reduced mouse 2C T cell binding to pMHC/ICAM-1 vesicles – MLPCN validation set, flow cytometry, LFA-1/ICAM-1 modulator project, pilot screen (AID 2523;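 active = response below a set limit, under 55% cells CD8-positive and vesicle-bound, and CD8 cells' 90th-percentile brightness under 279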;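 for vesicle binding response: mean PE anti-B7-1 fluorescence of CD8+ cells relative to row control; 100% = QL9-loaded vesicles with DMSO vehicle in the same plate row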). To be noted: 2C mouse CD8+ T cells, at 7 µM, stronger effect = lower value; double positive events: measured here: CD8+/vesicle+ event percentage.
In experiment [7] the target is Integrin beta-1 (Homo sapiens) + Integrin alpha-4 (Homo sapiens) (UniProt P13612+P05556). The experiment in a line: alpha4beta1 integrin LIBS antibody binding reduction – U937 cells, HUTS-21 mAb, flow cytometry, validation set, VLA-4 allosteric modulator project, pilot screen (AID 2674;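 active = inhibition above 50%, about 3 SD of the validation set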;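 note: antibody binding induced by the VLA-4 ligand LDV present at three times its Kd; 0% = LDV ligand with antibody and no compound and 100% = antibody without LDV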). To be noted: HUTS-21 LIBS mAb binding, at 6.7 µM, stronger effect = higher value, binding induced by LDV ligand.

Experiment [8] can be described thus: calorie-restriction mimetic ROS inhibitors, yeast – validation compound set, pilot screen (AID 2706;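 active = superoxide response below 65% of plate, a cut near 3 SD across the whole screen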;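 note: yeast exposed to compound for one week at 30 degrees C before staining; 100% = mean of all compound wells on the same plate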). To be noted: S. cerevisiae aging, superoxide DHE fluorescence; at 10 µM; stronger effect = lower value.
Experiment [9] has as its target Beta-adrenergic receptor kinase 1 (Homo sapiens) (UniProt P25098). The experiment in a line: GRK2 binders displacing RNA aptamer, biochemical, validation, human GRK2, bead flow cytometry (AID 488806;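 active = aptamer binding inhibition above 30%, about 3 SD of noise from non-fluorescent compounds; inactive = inhibition at or below 30%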). The note with it: bead-bound GRK2, FAM-aptamer displacement, at 10 µM, stronger effect = higher value.
Experiment [10] concerns the target Beta-2 adrenergic receptor (Homo sapiens) (UniProt P07550). The experiment in a line: agonist-induced loss of surface beta2AR – cell-based, FAP fluorogen, flow cytometry, validation set, pilot screen (AID 504459;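 active = percent response above 42, roughly 3 SD of non-fluorescent test compounds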;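 note: agonist-driven loss of surface beta2AR via internalization measured by FAP dye flow cytometry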). The note with it: Am2.2-beta2AR cells, at 10 µM, stronger effect = higher value.
For experiment [11], the target named is AP-2 complex subunit beta (Homo sapiens) (UniProt P63010). Kind of experiment: beta-arrestin/AP2 interaction blockers – biochemical, validation set, GST-AP2 beads, flow cytometry, pilot screen (AID 504541;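 active = inhibition above 54%, about 3 SD of non-fluorescent compounds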;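 note: AP2 carries R879A mutation and is captured from E. coli lysate; bead-bound FITC arrestin peptide fluorescence measuring arrestin peptide binding to AP2; 0% = DMSO wells and 100% = excess unlabeled arrestin peptide control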). To be noted: FITC arrestin peptide, at 10 µM, stronger effect = higher value, AP2 beta2 appendage fragment, R879A mutant.
A short description of experiment [12]: cytosolic pH regulators acting via V-ATPase – S. cerevisiae, pHLuorin, HTS validation (AID 504600; in the data active = response above about 15%;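 note: plate controls were DMSO for no effect and reference compound for full effect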). To be noted: V-ATPase proton transport, at 10 µM, stronger effect = higher value.
For experiment [13], the system named is anti-desmoglein-3 scFv antibody binding to human DSG3. Kind of experiment: blockers of pathogenic pemphigus antibody–desmoglein-3 binding – biochemical, validation compound set, bead-based, flow cytometry, pilot screen (AID 588368;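 active = binding below the plate cutoff, the plate median minus 3 SD, with a reading above zero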;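 note: signal is the median channel fluorescence of bead-bound GFP antibody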). The note with it: Protein G beads, DSG3-Fc, scFv-GFP binding, at 10 µM, stronger effect = lower value.
Experiment [14] is described as follows: Nile Red efflux blockade in pump-expressing yeast – validation compound set, multiplex, phenotypic, pilot screen (AID 588506;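 active = efflux inhibition above 0.42, the validation set average plus 4 SD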;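 note: Nile Red retained in cells so higher fluorescence means more efflux inhibition; 0 = negative control wells and 1 = enniatin B 25 µM full block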). The note with it: S. cerevisiae pump-expressing triplex, Nile Red efflux flow cytometry; at 10 µM; stronger effect = higher value; the pumps come from Candida albicans.
Experiment [15] concerns the target ATP-binding cassette sub-family B member 6 (Homo sapiens) (UniProt Q9NP58). The experiment in a line: blockers of ABCB6-driven porphyrin uptake – K562-ABCB6 cells, flow cytometry, validation set, pilot screen (AID 588550).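 Note: 0% = DMSO wells and 100% = benzethonium chloride 70 µM positive control.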 To be noted: K562-ABCB6 porphyrin accumulation, 1 h, at 10 µM, stronger effect = higher value.
Experiment [16] can be described thus: AML differentiation inducers, ER-HoxA9 marrow cells – cell-based, GFP/MAC1 double positive, flow cytometry, validation set, primary screen (AID 588685;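 active = differentiation response of at least 50%, scaled between solvent and reference control, from cells with both markers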;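 note: compound exposure lasts four days before antibody staining and flow analysis; 0% = DMSO wells and 100% = 5 µM fulvestrant positive control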). To be noted: stronger effect = higher value, normalized: vehicle 0, fulvestrant 100.

Records with an inconclusive call do not appear. Activity calls are given as the source filed them.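 Rule for the calls, unless noted: active = inhibition above the screen-wide mean plus 3 SD, about 51%; inactive = the rest.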

Beta-2 adrenergic receptor (Homo sapiens), sequence (P07550 whole entry, looked up): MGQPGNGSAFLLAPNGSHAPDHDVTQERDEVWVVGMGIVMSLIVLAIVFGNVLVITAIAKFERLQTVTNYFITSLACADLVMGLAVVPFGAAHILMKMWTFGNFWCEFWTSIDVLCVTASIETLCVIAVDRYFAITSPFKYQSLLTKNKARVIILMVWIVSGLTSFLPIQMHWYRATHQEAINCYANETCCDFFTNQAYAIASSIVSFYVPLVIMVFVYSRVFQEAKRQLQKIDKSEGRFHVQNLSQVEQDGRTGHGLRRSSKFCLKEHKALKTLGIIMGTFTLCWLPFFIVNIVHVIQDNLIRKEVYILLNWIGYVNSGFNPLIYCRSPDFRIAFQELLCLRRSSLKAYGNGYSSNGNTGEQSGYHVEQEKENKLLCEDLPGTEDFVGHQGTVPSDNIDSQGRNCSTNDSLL
AP-2 complex subunit beta (Homo sapiens), sequence (P63010 whole entry, looked up, the tested form may be a part, one chain of several): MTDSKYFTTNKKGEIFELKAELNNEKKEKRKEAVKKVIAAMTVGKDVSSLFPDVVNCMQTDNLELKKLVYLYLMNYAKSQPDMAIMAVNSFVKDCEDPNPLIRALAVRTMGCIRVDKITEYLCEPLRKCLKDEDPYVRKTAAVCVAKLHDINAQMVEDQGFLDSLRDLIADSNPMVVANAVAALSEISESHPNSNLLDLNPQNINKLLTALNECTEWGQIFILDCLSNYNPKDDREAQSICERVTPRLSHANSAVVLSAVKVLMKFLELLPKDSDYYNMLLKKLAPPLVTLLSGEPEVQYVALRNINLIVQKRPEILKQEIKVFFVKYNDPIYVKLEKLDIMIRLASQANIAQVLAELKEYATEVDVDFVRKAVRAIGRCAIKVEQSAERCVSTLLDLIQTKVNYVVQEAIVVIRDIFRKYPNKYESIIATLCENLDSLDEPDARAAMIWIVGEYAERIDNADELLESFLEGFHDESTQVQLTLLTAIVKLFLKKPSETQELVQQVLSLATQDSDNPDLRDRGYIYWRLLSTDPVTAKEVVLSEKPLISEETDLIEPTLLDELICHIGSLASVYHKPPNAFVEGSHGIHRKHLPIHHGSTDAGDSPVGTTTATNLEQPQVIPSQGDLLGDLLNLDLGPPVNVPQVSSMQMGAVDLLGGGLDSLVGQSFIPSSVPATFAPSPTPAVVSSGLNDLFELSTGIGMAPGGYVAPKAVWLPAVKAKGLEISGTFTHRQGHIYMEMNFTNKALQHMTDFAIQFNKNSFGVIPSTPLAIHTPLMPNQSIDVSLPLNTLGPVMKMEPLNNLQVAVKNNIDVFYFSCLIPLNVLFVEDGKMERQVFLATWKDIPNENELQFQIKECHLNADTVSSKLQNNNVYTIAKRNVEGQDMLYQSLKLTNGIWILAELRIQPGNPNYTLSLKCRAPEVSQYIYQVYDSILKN
Integrin beta-1 (Homo sapiens) + Integrin alpha-4 (Homo sapiens), sequence (P05556 whole entry, looked up): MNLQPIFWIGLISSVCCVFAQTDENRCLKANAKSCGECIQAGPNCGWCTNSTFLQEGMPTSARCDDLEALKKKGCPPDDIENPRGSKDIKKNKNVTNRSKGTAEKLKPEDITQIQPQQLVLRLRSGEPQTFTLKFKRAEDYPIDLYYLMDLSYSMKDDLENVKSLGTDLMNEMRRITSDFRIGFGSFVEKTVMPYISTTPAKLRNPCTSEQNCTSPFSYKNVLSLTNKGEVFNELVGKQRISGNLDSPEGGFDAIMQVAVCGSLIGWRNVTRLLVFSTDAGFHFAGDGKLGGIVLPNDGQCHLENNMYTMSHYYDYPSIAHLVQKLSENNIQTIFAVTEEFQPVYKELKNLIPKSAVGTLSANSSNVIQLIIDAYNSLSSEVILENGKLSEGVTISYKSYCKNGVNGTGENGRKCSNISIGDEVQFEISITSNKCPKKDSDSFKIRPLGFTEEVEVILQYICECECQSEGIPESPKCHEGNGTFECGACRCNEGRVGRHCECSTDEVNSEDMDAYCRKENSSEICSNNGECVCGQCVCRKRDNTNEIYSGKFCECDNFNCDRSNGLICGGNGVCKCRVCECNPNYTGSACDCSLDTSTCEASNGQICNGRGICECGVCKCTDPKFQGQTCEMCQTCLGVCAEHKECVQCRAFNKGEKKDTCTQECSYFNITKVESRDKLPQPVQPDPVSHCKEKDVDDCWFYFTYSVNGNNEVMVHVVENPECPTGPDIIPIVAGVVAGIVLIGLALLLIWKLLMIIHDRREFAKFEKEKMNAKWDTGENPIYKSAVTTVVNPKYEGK
Integrin beta-1 (Homo sapiens) + Integrin alpha-4 (Homo sapiens), sequence (P13612 whole entry, looked up): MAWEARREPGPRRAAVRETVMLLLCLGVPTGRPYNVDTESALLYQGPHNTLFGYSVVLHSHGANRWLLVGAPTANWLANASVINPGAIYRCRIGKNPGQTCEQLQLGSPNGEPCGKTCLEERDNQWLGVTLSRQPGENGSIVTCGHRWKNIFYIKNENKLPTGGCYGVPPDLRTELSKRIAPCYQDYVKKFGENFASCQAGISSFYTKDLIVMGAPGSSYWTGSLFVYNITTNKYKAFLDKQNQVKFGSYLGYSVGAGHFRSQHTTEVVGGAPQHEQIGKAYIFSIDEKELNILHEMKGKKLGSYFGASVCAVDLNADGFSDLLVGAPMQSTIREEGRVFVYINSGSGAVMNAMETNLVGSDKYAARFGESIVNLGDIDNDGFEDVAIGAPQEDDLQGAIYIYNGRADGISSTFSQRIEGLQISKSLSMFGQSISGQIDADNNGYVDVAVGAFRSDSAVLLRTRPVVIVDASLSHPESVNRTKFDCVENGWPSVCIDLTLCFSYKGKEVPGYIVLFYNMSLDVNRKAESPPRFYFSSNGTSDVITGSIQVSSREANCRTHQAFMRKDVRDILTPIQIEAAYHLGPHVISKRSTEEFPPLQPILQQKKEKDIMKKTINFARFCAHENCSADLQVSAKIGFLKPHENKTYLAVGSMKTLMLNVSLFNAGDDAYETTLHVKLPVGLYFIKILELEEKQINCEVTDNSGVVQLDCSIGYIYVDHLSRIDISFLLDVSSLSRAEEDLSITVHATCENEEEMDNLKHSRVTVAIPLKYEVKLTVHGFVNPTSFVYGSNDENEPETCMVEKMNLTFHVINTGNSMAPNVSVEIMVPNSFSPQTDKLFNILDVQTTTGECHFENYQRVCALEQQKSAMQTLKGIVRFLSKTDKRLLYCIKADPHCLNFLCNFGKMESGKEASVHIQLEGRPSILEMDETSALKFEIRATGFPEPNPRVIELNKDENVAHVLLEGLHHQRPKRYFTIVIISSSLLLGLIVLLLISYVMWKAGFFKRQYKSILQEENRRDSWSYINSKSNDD
Beta-adrenergic receptor kinase 1 (Homo sapiens), sequence (P25098 whole entry, looked up): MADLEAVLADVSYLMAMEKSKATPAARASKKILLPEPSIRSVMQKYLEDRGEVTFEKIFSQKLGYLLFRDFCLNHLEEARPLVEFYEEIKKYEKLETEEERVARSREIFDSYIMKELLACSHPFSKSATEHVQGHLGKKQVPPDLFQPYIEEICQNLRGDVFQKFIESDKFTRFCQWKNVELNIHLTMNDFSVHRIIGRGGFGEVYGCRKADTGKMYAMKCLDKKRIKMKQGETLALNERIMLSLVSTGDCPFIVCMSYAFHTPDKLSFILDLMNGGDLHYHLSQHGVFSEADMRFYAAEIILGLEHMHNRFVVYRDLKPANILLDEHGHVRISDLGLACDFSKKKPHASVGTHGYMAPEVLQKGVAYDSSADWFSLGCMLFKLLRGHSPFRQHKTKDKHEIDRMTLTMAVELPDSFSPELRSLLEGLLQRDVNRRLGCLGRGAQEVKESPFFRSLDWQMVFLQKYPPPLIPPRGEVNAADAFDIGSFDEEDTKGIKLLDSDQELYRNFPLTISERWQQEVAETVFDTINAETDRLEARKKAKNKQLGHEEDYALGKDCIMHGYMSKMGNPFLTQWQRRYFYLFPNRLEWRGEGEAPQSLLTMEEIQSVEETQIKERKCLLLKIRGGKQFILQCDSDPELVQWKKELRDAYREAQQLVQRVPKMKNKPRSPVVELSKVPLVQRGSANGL
ATP-binding cassette sub-family B member 6 (Homo sapiens), sequence (Q9NP58 whole entry, looked up): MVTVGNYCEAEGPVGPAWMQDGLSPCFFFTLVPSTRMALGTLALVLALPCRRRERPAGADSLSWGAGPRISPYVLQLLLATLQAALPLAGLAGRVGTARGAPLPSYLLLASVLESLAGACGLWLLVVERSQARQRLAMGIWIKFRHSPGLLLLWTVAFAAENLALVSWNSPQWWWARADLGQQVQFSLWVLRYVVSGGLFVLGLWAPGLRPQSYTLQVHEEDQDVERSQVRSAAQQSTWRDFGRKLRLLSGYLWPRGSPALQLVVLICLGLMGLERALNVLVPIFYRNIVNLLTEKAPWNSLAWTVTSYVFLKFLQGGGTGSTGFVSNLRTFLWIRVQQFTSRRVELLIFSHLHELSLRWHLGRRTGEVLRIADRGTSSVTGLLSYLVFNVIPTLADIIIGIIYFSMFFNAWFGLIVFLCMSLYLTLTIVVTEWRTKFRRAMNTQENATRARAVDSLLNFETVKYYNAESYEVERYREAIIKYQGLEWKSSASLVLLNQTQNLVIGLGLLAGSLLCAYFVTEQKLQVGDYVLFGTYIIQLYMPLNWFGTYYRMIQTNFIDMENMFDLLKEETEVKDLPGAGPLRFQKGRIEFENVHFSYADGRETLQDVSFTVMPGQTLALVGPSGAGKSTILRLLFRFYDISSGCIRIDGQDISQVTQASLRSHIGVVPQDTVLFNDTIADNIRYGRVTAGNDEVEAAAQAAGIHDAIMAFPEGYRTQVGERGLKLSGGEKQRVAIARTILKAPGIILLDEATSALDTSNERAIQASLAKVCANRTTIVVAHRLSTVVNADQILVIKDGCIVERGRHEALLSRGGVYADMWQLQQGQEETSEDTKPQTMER

Take `CCC1CCc2c(sc(NC(=O)c3cccnc3)c2C(N)=O)C1` (stereo not given): in experiment [1], the percent of DMSO control GFP is 97.6% (inactive). Besides, the GFP response vs DMSO is 102% (inactive) in experiment [2] and 108% (inactive) in experiment [4]. The percent response of DMSO control in experiment [3] is 96.4% (inactive). Besides, the GFP response, % of DMSO in experiment [5] is 107% (inactive). The double positive events in [6] came to 64.4%. In addition, the vesicle binding response in [6] was 252% (inactive). Further, the inhibition (usually the drop in the measured response relative to a control, in per cent) in experiment [7] is -38.6% (inactive); in experiment [11], 5.47% (inactive); in experiment [15], 14% (inactive). Moreover, in experiment [8], the superoxide response (% of plate) was 99.6% (inactive). Also, the aptamer binding inhibition in experiment [9] is 7% (inactive). Also, the response in experiment [10] was -24.4% (inactive); in experiment [12], -30.9% (inactive). Further, in experiment [13], the binding (% of control) was 98.3% (inactive). Moreover, in [14], the efflux inhibition (fraction of control) was -0.09 (inactive). Besides, the differentiation response in experiment [16] is 38.4% (inactive).

For `C[C@H]1O[C@@H](O[C@H]2[C@@H](O)C[C@H](O[C@H]3[C@@H](O)C[C@H](O[C@H]4CC[C@@]5(C)[C@H](CC[C@@H]6[C@@H]5C[C@@H](O)[C@]5(C)[C@@H](C7=CC(=O)OC7)CC[C@]65O)C4)O[C@@H]3C)O[C@@H]2C)C[C@H](O)[C@@H]1O`, in experiment [1], the percent of DMSO control GFP is 100% (inactive). In addition, the GFP response vs DMSO in [2] was 105% (inactive); in experiment [4], 93.7% (inactive). In addition, in experiment [3], the percent response of DMSO control was 95.5% (inactive). Further, the GFP response, % of DMSO in [5] is 93.7% (inactive). This compound displayed a double positive events in experiment [6] of 62.7%. Besides, in [6], the vesicle binding response is 151% (inactive). Besides, the inhibition in [7] is 11% (inactive); in experiment [11], -11.4% (inactive); in experiment [15], -10% (inactive). Further, in experiment [8], the superoxide response (% of plate) was 90.7% (inactive). For the same compound, the aptamer binding inhibition in [9] was -2% (inactive). Moreover, the response was 12.4% (inactive) in experiment [10] and 1.64% (inactive) in [12]. Moreover, in experiment [13], the binding (% of control) was 103% (inactive). For the same compound, the efflux inhibition (fraction of control) in experiment [14] is -0.07 (inactive). In experiment [16], the differentiation response was 5.67% (inactive).

Consider `CCNC(=O)c1c(N)sc2c1CCCCC2`, for which the percent of DMSO control GFP in experiment [1] is 103% (inactive). Moreover, the GFP response vs DMSO in experiment [2] is 96.3% (inactive); in experiment [4] it was 90.5% (inactive). For the same compound, in experiment [3], the percent response of DMSO control is 101% (inactive). The GFP response, % of DMSO in experiment [5] is 94.9% (inactive). This compound also gave a double positive events in experiment [6] of 63.8%. In addition, the vesicle binding response in experiment [6] was 262% (inactive). The inhibition in [7] is -27.7% (inactive); in experiment [11] it was 9.58% (inactive); in experiment [15], 2% (inactive). Besides, in experiment [8], the superoxide response (% of plate) was 101% (inactive). In addition, in [9], the aptamer binding inhibition was 1% (inactive). Also, the response in experiment [10] was 33.6% (inactive); in experiment [12] it was -1.51% (inactive). Moreover, the binding (% of control) in experiment [13] is 95.3% (inactive). Also, the efflux inhibition (fraction of control) in [14] is 0.12 (inactive). The differentiation response in experiment [16] was 7.2% (inactive).

With `Cc1ccc(S(=O)(=O)NC(=O)Nc2cc(C)ccc2F)cc1`, the percent of DMSO control GFP in [1] was 102% (inactive). Besides, the GFP response vs DMSO in experiment [2] was 105% (inactive); in experiment [4], 82.2% (inactive). Further, the percent response of DMSO control in experiment [3] was 93.1% (inactive). Moreover, the GFP response, % of DMSO in [5] was 96.5% (inactive). Further, the double positive events in [6] was 62.3%. The vesicle binding response in experiment [6] is 1090% (inactive). Also, the inhibition is 2.66% (inactive) in experiment [7], 56.9% (active) in experiment [11] and -2% (inactive) in experiment [15]. Further, the superoxide response (% of plate) in [8] is 110% (inactive). Besides, in [9], the aptamer binding inhibition was 2% (inactive). In addition, the results for the response in [10] and in experiment [12] were -5.23% (inactive) and -3.86% (inactive), respectively. The binding (% of control) in experiment [13] was 92.9% (inactive). In experiment [14], the efflux inhibition (fraction of control) is 0.64 (active). In addition, in experiment [16], the differentiation response was 34.5% (inactive).

For the compound `C=CCNc1nc2c(c(=O)n(C)c(=O)n2C)n1CC(=C)C`, the percent of DMSO control GFP in experiment [1] was 101% (inactive). In addition, the results for the GFP response vs DMSO in experiment [2] and in experiment [4] were 101% (inactive) and 91.6% (inactive), respectively. Moreover, the percent response of DMSO control in [3] is 101% (inactive). Further, in experiment [5], the GFP response, % of DMSO is 103% (inactive). For the same compound, the double positive events in [6] is 63.3%. Besides, the vesicle binding response in [6] was 176% (inactive). Moreover, the inhibition in experiment [7] was -16.1% (inactive); in experiment [11], 8.24% (inactive); in experiment [15], 3% (inactive). The superoxide response (% of plate) in [8] is 103% (inactive). Further, the aptamer binding inhibition in [9] was 3% (inactive). The response was -5.19% (inactive) in experiment [10] and -4.28% (inactive) in [12]. Also, the binding (% of control) in experiment [13] was 104% (inactive). In addition, the efflux inhibition (fraction of control) in experiment [14] is -0.38 (inactive). In [16], the differentiation response was -1.88% (inactive).
